# Assays:
# Assay in all cases: DAPPL (digital affinity profiling via proximity ligation, sequencing); 10 mM Tris-HCl pH 7.5, 50 mM NaCl, 1 mM DTT, 4% glycerol, room temperature, 30 min; GST-TFs on glutathione beads, 16-mer random dsDNA library, 0.1% formaldehyde crosslink after washing; high values mean tight binding
# Details in all cases: protein: recombinant; tags: N-terminal GST; dsDNA, one strand shown
# FLI1 = target: T1, FLI1 (Homo sapiens, UniProt Q01543 1-452)
# T1 sequence: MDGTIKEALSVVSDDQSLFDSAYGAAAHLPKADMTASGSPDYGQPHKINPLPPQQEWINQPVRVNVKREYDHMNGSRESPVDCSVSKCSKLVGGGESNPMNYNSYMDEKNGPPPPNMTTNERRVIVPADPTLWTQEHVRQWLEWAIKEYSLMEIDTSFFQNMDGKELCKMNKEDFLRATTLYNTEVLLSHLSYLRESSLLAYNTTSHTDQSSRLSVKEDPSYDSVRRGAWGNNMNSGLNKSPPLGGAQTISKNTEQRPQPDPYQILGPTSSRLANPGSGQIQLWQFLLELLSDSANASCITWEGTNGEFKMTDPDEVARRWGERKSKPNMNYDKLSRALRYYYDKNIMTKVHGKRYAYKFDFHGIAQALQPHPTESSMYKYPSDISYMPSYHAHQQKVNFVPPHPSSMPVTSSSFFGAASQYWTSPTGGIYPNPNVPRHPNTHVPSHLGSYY
# Procedure, shortened: (§1)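 After expression in yeast as GST fusions, human transcription factors were bound to glutathione beads, DNA-barcoded and mixed with a tag-only sample. The pools were incubated with 200 nmole of a 16-mer random double-stranded DNA library in Tris/NaCl/DTT/glycerol buffer (30 min, room temperature), washed and crosslinked with 0.1% formaldehyde. Proximity ligation with BsaI/T4 ligase ran for 1 h at 37 °C, before PCR amplification and sequencing on an Illumina NextSeq500. Binding signal is a hexamer's read frequency for a factor divided by its frequency for the tag-only sample.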
# ELK1 = target: T2, ELK1 (Homo sapiens, UniProt P19419 1-428)
# T2 sequence: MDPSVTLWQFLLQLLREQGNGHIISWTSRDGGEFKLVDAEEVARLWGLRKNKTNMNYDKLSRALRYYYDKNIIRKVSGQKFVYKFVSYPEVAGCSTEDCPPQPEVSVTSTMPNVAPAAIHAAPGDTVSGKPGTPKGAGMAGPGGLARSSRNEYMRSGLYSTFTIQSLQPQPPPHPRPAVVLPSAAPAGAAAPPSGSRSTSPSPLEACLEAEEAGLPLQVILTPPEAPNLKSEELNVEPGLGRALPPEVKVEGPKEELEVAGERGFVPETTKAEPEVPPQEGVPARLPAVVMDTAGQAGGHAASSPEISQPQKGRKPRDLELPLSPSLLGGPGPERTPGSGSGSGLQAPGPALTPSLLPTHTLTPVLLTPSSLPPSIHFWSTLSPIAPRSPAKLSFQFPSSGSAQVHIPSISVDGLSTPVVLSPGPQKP
# Procedure, shortened: as §1
# GABPA = target: T3, GABPA (Homo sapiens, UniProt Q06546 1-454)
# T3 sequence: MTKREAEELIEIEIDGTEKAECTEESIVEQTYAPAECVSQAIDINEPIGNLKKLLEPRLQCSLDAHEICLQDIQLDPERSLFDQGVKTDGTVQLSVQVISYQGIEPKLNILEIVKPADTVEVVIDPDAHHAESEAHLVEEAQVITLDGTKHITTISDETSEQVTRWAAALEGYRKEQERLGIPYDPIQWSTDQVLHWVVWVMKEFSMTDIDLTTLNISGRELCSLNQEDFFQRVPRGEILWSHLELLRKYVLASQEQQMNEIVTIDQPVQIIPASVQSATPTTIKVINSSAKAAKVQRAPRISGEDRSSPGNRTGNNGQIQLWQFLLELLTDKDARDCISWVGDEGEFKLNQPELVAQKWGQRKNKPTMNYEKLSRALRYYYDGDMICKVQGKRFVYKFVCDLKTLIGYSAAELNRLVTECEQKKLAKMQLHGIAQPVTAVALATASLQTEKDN
# Procedure, shortened: as §1
# ERG = target: T4, ERG (Homo sapiens, UniProt P11308 1-479)
# T4 sequence: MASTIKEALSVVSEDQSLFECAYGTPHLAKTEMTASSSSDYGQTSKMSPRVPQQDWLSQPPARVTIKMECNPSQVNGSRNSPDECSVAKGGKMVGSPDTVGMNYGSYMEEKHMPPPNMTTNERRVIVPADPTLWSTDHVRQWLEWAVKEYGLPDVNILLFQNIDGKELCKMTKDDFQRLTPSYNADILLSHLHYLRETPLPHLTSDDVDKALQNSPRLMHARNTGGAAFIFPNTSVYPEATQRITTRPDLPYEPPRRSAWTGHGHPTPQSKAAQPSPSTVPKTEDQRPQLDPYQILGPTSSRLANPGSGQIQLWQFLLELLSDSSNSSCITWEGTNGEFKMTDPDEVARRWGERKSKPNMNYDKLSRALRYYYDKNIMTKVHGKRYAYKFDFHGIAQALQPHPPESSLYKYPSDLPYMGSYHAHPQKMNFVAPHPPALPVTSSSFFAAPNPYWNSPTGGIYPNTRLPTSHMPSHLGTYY
# Procedure, shortened: as §1
# ELF1 = ELF1 (Homo sapiens, UniProt P32519 1-619)
# Procedure, shortened: as §1
# EHF = target: T5, EHF (Homo sapiens, UniProt Q9NZC4 1-300)
# T5 sequence: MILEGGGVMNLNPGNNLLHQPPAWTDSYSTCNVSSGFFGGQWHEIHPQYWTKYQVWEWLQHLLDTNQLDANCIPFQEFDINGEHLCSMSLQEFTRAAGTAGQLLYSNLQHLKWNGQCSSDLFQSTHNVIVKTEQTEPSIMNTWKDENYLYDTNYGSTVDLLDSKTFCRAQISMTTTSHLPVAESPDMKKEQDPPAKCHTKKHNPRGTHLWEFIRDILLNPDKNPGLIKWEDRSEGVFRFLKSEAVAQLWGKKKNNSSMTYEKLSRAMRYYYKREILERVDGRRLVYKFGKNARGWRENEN
# Procedure, shortened: as §1
# SPI1 = SPI1 (Homo sapiens, UniProt P17947 1-270)
# Procedure, shortened: as §1
# SPIB = SPIB (Homo sapiens, UniProt Q01892 1-262)
# Procedure, shortened: as §1
# ELK3 = target: T6, ELK3 (Homo sapiens, UniProt P41970 1-407)
# T6 sequence: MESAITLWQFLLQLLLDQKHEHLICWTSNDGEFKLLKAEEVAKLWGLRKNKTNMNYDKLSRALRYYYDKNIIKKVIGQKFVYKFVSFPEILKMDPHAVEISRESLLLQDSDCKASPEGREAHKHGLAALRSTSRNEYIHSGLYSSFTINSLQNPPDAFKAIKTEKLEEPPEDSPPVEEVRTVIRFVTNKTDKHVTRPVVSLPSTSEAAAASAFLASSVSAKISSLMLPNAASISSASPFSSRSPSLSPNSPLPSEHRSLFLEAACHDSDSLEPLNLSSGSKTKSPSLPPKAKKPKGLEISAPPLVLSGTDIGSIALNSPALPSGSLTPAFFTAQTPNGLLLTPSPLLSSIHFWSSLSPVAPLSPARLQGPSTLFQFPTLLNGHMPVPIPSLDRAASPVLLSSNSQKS
# Procedure, shortened: as §1
# FEV = target: T7, FEV (Homo sapiens, UniProt Q99581 1-238)
# T7 sequence: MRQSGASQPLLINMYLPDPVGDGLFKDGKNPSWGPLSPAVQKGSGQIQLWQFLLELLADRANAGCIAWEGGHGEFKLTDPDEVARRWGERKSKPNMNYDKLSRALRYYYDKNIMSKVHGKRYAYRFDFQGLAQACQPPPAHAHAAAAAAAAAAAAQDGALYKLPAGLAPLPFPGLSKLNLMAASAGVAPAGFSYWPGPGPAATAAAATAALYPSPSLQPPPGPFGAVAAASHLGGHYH
# Procedure, shortened: as §1
# ETV5 = ETV5 (Homo sapiens, UniProt P41161 1-510)
# Procedure, shortened: as §1
# SPIC = target: T8, SPIC (Homo sapiens, UniProt Q8N5J4 1-248)
# T8 sequence: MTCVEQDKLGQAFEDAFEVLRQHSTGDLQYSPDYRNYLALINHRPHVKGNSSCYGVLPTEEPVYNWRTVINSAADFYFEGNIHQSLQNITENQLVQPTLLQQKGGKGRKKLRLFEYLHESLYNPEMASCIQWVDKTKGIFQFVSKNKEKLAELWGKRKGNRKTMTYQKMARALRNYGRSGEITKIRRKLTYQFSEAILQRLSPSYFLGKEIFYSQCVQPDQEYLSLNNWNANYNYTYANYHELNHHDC
# Procedure, shortened: as §1
# ELF4 = ELF4 (Homo sapiens, UniProt Q99607 1-663)
# Procedure, shortened: as §1
# ETV1 = ETV1 (Homo sapiens, UniProt P50549 1-477)
# Procedure, shortened: as §1
# ERF = target: T9, ERF (Homo sapiens, UniProt P50548 1-548)
# T9 sequence: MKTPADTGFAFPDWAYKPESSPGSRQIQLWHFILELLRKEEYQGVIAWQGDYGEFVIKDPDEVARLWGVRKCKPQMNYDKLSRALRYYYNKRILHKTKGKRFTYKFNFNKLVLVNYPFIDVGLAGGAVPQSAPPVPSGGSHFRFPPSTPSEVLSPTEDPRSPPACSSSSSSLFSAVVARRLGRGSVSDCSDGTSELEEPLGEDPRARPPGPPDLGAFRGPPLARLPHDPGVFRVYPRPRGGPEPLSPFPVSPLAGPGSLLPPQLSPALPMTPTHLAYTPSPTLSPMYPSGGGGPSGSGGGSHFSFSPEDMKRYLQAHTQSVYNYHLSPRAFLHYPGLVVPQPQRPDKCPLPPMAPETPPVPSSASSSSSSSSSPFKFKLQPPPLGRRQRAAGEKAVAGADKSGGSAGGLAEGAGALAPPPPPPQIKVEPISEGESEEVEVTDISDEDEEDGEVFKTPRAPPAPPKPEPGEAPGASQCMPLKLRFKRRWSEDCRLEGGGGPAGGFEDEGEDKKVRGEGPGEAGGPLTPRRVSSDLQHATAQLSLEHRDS
# Procedure, shortened: as §1
# ETV3L = target: T10, ETV3L (Homo sapiens, UniProt Q6ZN32 1-361)
# T10 sequence: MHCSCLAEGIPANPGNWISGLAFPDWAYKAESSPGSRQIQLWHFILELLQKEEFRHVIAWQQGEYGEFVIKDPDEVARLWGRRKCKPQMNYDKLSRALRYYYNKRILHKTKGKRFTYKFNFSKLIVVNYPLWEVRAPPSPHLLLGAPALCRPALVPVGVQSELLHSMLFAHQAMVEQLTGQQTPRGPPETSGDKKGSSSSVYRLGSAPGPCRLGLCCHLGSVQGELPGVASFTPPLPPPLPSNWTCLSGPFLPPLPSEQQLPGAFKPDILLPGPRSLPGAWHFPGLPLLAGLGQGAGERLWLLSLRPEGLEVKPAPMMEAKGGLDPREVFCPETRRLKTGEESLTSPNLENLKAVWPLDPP
# Procedure, shortened: as §1
# ETS2 = target: T11, ETS2 (Homo sapiens, UniProt P15036 1-469)
# T11 sequence: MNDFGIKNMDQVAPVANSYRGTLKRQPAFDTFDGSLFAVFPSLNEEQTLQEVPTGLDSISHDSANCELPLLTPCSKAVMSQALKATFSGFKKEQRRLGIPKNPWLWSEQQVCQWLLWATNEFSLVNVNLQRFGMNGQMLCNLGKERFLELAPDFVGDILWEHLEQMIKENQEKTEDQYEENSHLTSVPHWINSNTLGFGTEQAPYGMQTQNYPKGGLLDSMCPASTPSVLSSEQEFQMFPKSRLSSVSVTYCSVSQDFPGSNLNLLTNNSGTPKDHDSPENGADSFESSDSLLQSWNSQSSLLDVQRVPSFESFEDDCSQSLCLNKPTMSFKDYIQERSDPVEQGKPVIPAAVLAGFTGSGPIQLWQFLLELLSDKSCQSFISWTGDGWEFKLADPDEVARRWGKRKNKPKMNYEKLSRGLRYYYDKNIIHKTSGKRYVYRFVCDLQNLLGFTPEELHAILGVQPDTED
# Procedure, shortened: as §1
# SPDEF = target: T12, SPDEF (Homo sapiens, UniProt O95238 1-335)
# T12 sequence: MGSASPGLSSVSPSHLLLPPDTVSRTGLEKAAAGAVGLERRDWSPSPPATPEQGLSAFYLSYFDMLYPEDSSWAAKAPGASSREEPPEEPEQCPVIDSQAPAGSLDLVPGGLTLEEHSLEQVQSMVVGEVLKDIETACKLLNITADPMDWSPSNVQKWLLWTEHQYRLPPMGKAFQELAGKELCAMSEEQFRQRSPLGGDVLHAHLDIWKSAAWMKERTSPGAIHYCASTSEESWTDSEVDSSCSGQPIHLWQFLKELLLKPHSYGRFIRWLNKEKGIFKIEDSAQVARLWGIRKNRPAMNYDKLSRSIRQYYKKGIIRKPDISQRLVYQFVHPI
# Procedure, shortened: as §1
# ETV3 = target: T13, ETV3 (Homo sapiens, UniProt P41162-2 1-143)
# T13 sequence: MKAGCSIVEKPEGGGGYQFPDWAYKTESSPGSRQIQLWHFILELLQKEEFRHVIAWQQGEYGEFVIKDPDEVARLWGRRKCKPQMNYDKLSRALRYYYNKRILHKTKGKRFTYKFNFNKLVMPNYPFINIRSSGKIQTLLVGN
# Procedure, shortened: as §1
# ETV6 = ETV6 (Homo sapiens, UniProt P41212 1-452)
# Procedure, shortened: as §1
# Sequence of ETV6 (P41212 whole entry): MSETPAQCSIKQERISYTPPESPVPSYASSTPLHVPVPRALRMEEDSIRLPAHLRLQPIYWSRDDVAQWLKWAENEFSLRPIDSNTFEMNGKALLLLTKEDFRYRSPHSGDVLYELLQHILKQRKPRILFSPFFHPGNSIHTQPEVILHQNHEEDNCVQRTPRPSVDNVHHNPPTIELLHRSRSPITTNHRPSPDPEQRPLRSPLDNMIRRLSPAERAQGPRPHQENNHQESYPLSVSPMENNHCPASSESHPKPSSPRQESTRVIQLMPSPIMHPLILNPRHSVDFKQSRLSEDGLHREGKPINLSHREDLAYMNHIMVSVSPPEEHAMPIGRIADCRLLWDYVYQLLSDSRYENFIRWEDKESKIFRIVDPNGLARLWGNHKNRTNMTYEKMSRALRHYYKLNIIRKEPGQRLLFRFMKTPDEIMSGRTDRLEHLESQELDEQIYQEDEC
# Sequence of ELF1 (P32519 whole entry): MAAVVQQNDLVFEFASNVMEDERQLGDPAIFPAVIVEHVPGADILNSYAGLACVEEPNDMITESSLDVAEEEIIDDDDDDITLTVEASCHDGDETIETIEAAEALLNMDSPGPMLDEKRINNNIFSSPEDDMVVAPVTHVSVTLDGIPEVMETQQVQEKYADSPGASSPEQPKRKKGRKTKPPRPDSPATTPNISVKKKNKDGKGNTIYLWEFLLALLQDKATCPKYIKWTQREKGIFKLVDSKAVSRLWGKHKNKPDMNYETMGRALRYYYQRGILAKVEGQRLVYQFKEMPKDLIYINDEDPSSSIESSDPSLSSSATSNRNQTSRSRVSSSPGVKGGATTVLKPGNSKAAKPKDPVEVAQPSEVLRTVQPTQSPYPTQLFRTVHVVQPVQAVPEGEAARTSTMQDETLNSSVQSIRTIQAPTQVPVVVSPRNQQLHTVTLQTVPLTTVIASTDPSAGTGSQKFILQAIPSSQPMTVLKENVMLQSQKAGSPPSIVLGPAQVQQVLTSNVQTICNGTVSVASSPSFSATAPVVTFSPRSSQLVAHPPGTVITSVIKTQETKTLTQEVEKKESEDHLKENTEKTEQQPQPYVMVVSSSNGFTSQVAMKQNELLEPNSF
# Sequence of ELF4 (Q99607 whole entry): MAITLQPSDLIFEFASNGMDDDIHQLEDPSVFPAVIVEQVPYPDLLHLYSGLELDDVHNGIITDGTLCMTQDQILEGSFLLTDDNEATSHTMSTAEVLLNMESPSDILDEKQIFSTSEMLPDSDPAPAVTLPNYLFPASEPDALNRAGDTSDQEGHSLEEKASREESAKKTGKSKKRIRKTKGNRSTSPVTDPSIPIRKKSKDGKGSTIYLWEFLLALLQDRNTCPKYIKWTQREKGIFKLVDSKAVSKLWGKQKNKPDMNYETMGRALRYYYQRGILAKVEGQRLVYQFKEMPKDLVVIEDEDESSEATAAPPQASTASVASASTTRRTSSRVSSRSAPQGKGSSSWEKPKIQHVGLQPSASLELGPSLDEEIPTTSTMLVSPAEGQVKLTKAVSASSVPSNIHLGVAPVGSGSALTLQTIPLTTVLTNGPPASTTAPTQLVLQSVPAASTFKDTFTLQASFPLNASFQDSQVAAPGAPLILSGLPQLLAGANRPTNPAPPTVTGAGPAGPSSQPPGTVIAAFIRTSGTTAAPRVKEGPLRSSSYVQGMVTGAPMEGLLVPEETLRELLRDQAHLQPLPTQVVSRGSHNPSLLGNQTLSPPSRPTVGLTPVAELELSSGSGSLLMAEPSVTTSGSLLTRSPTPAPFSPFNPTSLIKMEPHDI
# Sequence of SPIB (Q01892 whole entry): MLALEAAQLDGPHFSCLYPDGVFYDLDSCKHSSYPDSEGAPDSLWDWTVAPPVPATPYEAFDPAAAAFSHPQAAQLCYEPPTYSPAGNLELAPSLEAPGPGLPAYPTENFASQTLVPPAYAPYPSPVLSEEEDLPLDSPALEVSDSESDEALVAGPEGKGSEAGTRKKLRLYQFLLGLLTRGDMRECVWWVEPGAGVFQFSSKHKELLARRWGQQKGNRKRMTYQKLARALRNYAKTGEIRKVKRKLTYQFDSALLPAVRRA
# Sequence of ETV5 (P41161 whole entry): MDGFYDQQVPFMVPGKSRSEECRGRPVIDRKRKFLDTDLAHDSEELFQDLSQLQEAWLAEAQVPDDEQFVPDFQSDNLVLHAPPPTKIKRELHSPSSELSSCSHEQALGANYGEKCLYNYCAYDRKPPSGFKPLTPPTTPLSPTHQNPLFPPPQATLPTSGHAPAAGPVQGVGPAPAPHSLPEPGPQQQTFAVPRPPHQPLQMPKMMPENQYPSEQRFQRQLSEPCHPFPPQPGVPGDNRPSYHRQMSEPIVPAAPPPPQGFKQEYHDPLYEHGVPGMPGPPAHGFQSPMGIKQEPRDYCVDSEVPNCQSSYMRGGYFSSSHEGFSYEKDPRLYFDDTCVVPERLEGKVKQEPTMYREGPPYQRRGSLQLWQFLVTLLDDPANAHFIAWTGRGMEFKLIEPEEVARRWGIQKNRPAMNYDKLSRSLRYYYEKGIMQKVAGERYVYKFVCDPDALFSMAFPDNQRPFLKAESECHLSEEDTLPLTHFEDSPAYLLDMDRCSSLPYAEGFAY
# Sequence of ETV1 (P50549 whole entry): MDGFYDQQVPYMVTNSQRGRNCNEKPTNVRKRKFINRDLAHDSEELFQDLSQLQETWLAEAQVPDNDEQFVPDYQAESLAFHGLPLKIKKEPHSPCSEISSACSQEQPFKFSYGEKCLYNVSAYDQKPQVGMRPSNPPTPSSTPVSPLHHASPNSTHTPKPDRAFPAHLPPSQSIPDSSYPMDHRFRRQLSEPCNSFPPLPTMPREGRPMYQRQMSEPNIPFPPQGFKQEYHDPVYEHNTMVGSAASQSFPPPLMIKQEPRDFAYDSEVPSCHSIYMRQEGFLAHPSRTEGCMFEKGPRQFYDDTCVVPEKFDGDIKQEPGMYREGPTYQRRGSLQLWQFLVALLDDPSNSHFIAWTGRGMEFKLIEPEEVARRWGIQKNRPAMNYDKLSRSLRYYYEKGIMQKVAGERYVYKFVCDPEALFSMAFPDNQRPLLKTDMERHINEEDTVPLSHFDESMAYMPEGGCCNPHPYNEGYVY
sequence,measurement,setting,value
ACGTTG,binding signal,FLI1,"1.14 fold enrichment (6-mer frequency, TF over GST control)"
same,binding signal,ELK1,"1.11 fold enrichment (6-mer frequency, TF over GST control)"
same,binding signal,GABPA,"1.05 fold enrichment (6-mer frequency, TF over GST control)"
same,binding signal,ERG,"1.05 fold enrichment (6-mer frequency, TF over GST control)"
same,binding signal,ELF1,"1.03 fold enrichment (6-mer frequency, TF over GST control)"
same,binding signal,EHF,"1.07 fold enrichment (6-mer frequency, TF over GST control)"
same,binding signal,SPI1,"1.08 fold enrichment (6-mer frequency, TF over GST control)"
same,binding signal,SPIB,"1.02 fold enrichment (6-mer frequency, TF over GST control)"
same,binding signal,ELK3,"1.01 fold enrichment (6-mer frequency, TF over GST control)"
same,binding signal,FEV,"1.07 fold enrichment (6-mer frequency, TF over GST control)"
same,binding signal,ETV5,"1.03 fold enrichment (6-mer frequency, TF over GST control)"
same,binding signal,SPIC,"1.28 fold enrichment (6-mer frequency, TF over GST control)"
same,binding signal,ELF4,"1.13 fold enrichment (6-mer frequency, TF over GST control)"
same,binding signal,ETV1,"1.06 fold enrichment (6-mer frequency, TF over GST control)"
same,binding signal,ERF,"1.07 fold enrichment (6-mer frequency, TF over GST control)"
same,binding signal,ETV3L,"1.08 fold enrichment (6-mer frequency, TF over GST control)"
same,binding signal,ETS2,"1.07 fold enrichment (6-mer frequency, TF over GST control)"
same,binding signal,SPDEF,"1.17 fold enrichment (6-mer frequency, TF over GST control)"
same,binding signal,ETV3,"1.11 fold enrichment (6-mer frequency, TF over GST control)"
same,binding signal,ETV6,"1.11 fold enrichment (6-mer frequency, TF over GST control)"
